Screens (PubChem BioAssay)
Rab9 promoter act = Rab9 promoter activation | Huh7 Rab9 promoter-luciferase reporter, luminescence, 24 h | Potency, µM (titrated, usually from 9.22 µM), for the others: at the top dose activation, negative = inhibition, usual class: activators | 320,000 tested, 2.8% active; also: % of control where 0% means no effect; nearly all actives have a fitted effect of over 60% in size
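Luminescence from Amplite-detected luciferase (10 minutes, ambient) reports Rab9 promoter activation. Before that, stable Rab9-luciferase Huh7 cells (1500/well, reduced-serum OP-MEM I plus 10% FBS) were exposed to compound for 24 hours at 37C.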
ELG1 genotoxic = inducers of genotoxicity in HEK293T ELG1-luciferase cells; HEK293T ELG1-luciferase reporter, luminescence, 16 h; Potency, µM (doses to about 46 µM), for inactives: at the highest dose activity change, positive = activation, most hits filed as activators; 330,000 tested, 1.3% active; AID 504466; also: % of control where 0% means no effect; nearly all actives have a fitted effect of over 60% in size
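Genotoxic stress is detected as increased luminescence from luciferase-tagged ELG1 in HEK293T cells, measured with ONE-Glo after a 16 hr treatment at 37 °C.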
FLuc modulator = firefly luciferase modulation, counter-screen for miR-21 project. purified FLuc, Km substrates, luminescence inhibition. 360,000 tested, 6.9% active. P08659. AID 588342. Potency, µM (series often up to 57.5 µM), for the others: at the top dose activity change, negative = inhibition, actives largely listed as inhibitors;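 also: plate controls were vehicle for no effect and reference inhibitor for full effect; nearly all actives have a fitted effect of over 55% in size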
Target sequence (P08659 whole entry, looked up): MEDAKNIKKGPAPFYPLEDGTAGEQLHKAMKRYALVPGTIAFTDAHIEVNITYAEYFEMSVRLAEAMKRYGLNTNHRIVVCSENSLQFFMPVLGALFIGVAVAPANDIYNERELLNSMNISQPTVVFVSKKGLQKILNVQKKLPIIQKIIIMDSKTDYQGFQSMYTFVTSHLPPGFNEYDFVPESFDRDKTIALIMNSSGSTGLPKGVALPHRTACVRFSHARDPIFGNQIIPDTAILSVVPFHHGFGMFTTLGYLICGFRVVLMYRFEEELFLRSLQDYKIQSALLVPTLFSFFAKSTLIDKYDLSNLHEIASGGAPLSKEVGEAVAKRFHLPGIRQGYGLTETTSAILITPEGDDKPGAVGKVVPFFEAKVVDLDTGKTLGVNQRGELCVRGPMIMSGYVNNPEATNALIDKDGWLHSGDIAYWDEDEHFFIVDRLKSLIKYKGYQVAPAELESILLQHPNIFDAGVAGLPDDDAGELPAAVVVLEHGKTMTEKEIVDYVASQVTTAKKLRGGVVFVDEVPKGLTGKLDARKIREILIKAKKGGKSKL
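Biochemical qHTS of compounds, final roughly 60 µM downward over six points, against 10 nM purified firefly luciferase using Km concentrations of substrates (10 uM D-luciferin, 10 uM ATP) in Tris acetate pH 7.5 buffer; luminescence output.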
NPC1 prom act = activators of NPC1 promoter; Huh7 NPC1 promoter luciferase reporter, 24 h; Potency, µM (top dose mostly 9.22 µM), for the others: top-dose activation, usual class: activators; 320,000 tested, 2.4% active; also: % of control where 0% means no effect; nearly all actives have a fitted effect of over 60% in size
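Huh7 reporter cells (NPC1 promoter driving luciferase) are dosed with compound for 24 h at 37 °C, 5% CO2; luciferase detection reagent is then added and luminescence measured after 10 min at ambient temperature.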
SMN2 splice up = SMN2 splice variant enhancement; Potency, µM (highest dose often 46.1 µM), without a hit: top-dose activity change, positive = activation, hits mostly activators; HEK293 SMN2-luciferase splicing reporter, luminescence, 30-36 h; 210,000 tested, 2.8% active; also: % of control where 0% means no effect; nearly all actives have a fitted effect of over 55% in size
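HEK293 cells carry an SMN2 […]–luciferase reporter in which exon 7 inclusion puts luciferase in frame. Cells were plated 10-12 h before compound addition, then incubated 30-36 h at 37C. ONE-Glo luminescence was read; sodium butyrate at 4.5 mM final served as control.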
An asterisk follows results filed as active. An excerpt weighted towards active compounds, which were near 7.5% of everything screened. Calls follow the shape of the dose curve; as a rule, active = well fitted curve in the direction sought with a large enough effect; inconclusive = small, poorly fitted or top-dose-only effect, or another doubt; inactive = no such curve, though single readings can be large; an effect the other way counts as inactive or inconclusive. Potency is read from the fitted curve at half-maximal effect.

For O=C(COc1ccccc1Cl)NNC(=O)c1ccc2nc[nH]c2c1 the results were Rab9 promoter act -8%, ELG1 genotoxic 1%, FLuc modulator -16% and NPC1 prom act -3%.
COc1cc(/C=N/NC(=S)Nc2cccc(Cl)c2C)ccc1OCC(=O)N1CC(C)OC(C)C1 (stereo not given) was read as Rab9 promoter act -6%, ELG1 genotoxic -11%, FLuc modulator inconclusive, NPC1 prom act 0% and SMN2 splice up -34%.
For O=C1C(Cl)=C(NCCN2CCOCC2)C(=O)c2ncccc21 the results were SMN2 splice up -94%.
For O=C(NCc1ccc2c(c1)OCO2)c1ccc(NC(=O)C2CCCO2)cc1 (stereo not given) the results were Rab9 promoter act -5%, ELG1 genotoxic 1%, FLuc modulator -4%, NPC1 prom act -3% and SMN2 splice up 19%.
For O=c1oc(-c2ccc([N+](=O)[O-])cc2)nc2ccc(O)cc12 the results were Rab9 promoter act inconclusive, ELG1 genotoxic -4%, FLuc modulator 15µM*, NPC1 prom act -4% and SMN2 splice up -7%.
Cc1cc(NC(=O)c2cccc(Br)c2)n[nH]1 was read as Rab9 promoter act inconclusive, ELG1 genotoxic inconclusive, FLuc modulator 19µM* and NPC1 prom act inconclusive.
For COc1ccc(C(=O)NC(=S)NNC(=O)c2ccco2)cc1 the results were Rab9 promoter act -2%, ELG1 genotoxic 3%, FLuc modulator 0% and NPC1 prom act -3%.
`O=C(O)COc1ccc2c(c1)CCCC2` gave Rab9 promoter act 1%, ELG1 genotoxic -2%, FLuc modulator -25%, NPC1 prom act 0% and SMN2 splice up -1%.
For Cc1cccnc1Nc1nc(-c2ccccc2)cs1 the results were Rab9 promoter act 3.5µM*, ELG1 genotoxic 2.6µM*, FLuc modulator 1.9µM* and NPC1 prom act 3.2µM*.
`CCOc1ccc(OCc2ccc(C(=O)NCc3ccncc3)o2)cc1` gave Rab9 promoter act inconclusive, ELG1 genotoxic inconclusive, FLuc modulator -21%, NPC1 prom act inconclusive and SMN2 splice up 16%.
`Cn1cccc1-c1cc(C(=O)N/N=C/c2ccccc2Cl)[nH]n1` gave Rab9 promoter act inconclusive, ELG1 genotoxic inconclusive, FLuc modulator 19µM* and NPC1 prom act inconclusive.
`N#Cc1ccc(CSc2nc3c(c(=O)[nH]2)CCC3)cc1` gave FLuc modulator -2%.
Screening CCN(CC)c1ccc(NC(=O)Nc2ccc(C(C)=O)cc2)cc1 returned Rab9 promoter act 4%, ELG1 genotoxic 1%, FLuc modulator 0%, NPC1 prom act 1% and SMN2 splice up 10%.
For Cc1ccc(NC(=O)Cn2nnc3ccccc32)cc1 the results were Rab9 promoter act 3.5µM*, ELG1 genotoxic inconclusive, FLuc modulator 17µM* and NPC1 prom act inconclusive.
For O=C(O)c1ccc(Nc2nc(-c3ccccc3)cs2)cc1 the results were Rab9 promoter act 0.4µM*, ELG1 genotoxic -2%, FLuc modulator 0.67µM*, NPC1 prom act 0.4µM* and SMN2 splice up 2.5µM*.
Screening COCCNC(=O)Cn1nc(-c2ccc(C)cc2)ccc1=O returned Rab9 promoter act 12%, ELG1 genotoxic -1%, FLuc modulator 2% and NPC1 prom act -1%.
COC(=O)c1ccc(COc2ccc(C)cc2[N+](=O)[O-])o1 was read as Rab9 promoter act inconclusive, ELG1 genotoxic -7%, FLuc modulator 19µM* and NPC1 prom act inconclusive.
CC(C)Cn1c(=O)c2sccc2n2c(CCCC(=O)NCCc3ccc(Cl)cc3)nnc12 was read as FLuc modulator -7%.
Screening CC(=O)Oc1ccc2c(=O)c(-c3ccccc3)coc2c1 returned Rab9 promoter act inconclusive, ELG1 genotoxic 0%, FLuc modulator 13µM*, NPC1 prom act inconclusive and SMN2 splice up 25µM*.
